MMP-13 inhibitor = inhibitors of human MMP13; inhibition, % at 4 µM; 65,000 compounds, 0.07% hits; MMP-13 fTHP FRET cleavage, Mca fluorescence; P45452;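 active = inhibition above the mean of compound-free control plate wells plus 3 SD, cut at about 14% in these data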;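 note: 0% = DMSO wells and 100% = wells with reference MMP-13 inhibitor after basal subtraction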
PKA kinase inh = blocks human protein kinase A activity; inhibition, % at 6 µM; 65,000 compounds, 0.1% hits; PKA Kemptide phosphorylation, Kinase-Glo ATP luminescence; AID 524; P17612;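 active = inhibition above the screen-wide mean inhibition plus 3 SD, cut at about 21% in these data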
ROCK2 blocker = inhibitors of human Rho kinase 2. O75116. purified ROCK2, Kinase-Glo ATP depletion luminescence. inhibition, % at 6 µM. 60,000 compounds, 0.35% hits. AID 604;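 active = inhibition above the screen-wide mean inhibition plus 3 SD, cut at about 18% in these data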;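 note: plate controls were DMSO wells for no effect and Y-27632 control wells after no-enzyme background subtraction for full effect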
Hsp90 block = displaces geldanamycin probe from tumor Hsp90; NCI-N417 lysate Hsp90, Cy3B-geldanamycin FP displacement; inhibition, % at 30 µM; P07900; AID 429; 64,000 compounds, 0.35% hits;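 active = inhibition above 50%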;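 note: 0% = tracer plus lysate wells and 100% = tracer alone without lysate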
WNV NS2B-NS3 inh = blocks West Nile virus NS2B-NS3 protease activity | AID 577 | WNV NS2B-NS3 protease, fluorogenic substrate Ex360/Em465; active compounds read low | 65,000 compounds, 0.18% hits | z-score (test concentration not listed) | P06935; in the data active = z-score below about -3
Ec RNAP inh = Escherichia coli RNA polymerase inhibition | P0A8V2 | E. coli RNA polymerase, fluorescence transcription assay | inhibition, %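 (tested at 10 µM)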 | 62,000 compounds, 0.2% hits; in the data active = inhibition above about 20%;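 note: 0% = enzyme without compound and 100% = no enzyme blank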
The depositor's hits bear a star. Compounds with a hit are over-represented: about 0.79% of the library has one in this group of screens.

What do the screens show for `C=CCC1(CN2CCCCCC2=O)C(=O)NC(=O)NC1=O`?
MMP-13 inhibitor: 1; PKA kinase inh: 5; ROCK2 blocker: 7; Hsp90 block: -4; WNV NS2B-NS3 inh: -6.5*

What do the screens show for `CN(N=O)c1cc(O)ccc1O`?
Hsp90 block: 99*

How did COc1ccc(OC)c(N2C(=O)NC(=O)C(CCc3ccncc3)(CCc3ccncc3)C2=O)c1 do in these assays?
MMP-13 inhibitor: 0; PKA kinase inh: 8; ROCK2 blocker: 5; Hsp90 block: -4; WNV NS2B-NS3 inh: 0.68; Ec RNAP inh: 1

How did O=S(=O)(c1ccc(Cl)cc1)N1CN2CCN(C2)C1 do in these assays?
MMP-13 inhibitor: -4; PKA kinase inh: 7; ROCK2 blocker: 2; Hsp90 block: 1; WNV NS2B-NS3 inh: -4.8*; Ec RNAP inh: 0

How did O=c1c2ccccc2[se]n1-c1ccccc1 do in these assays?
MMP-13 inhibitor: 3; PKA kinase inh: -8; ROCK2 blocker: -8; Hsp90 block: 1; WNV NS2B-NS3 inh: 0.27; Ec RNAP inh: 37*

What do the screens show for `COc1ncccc1C(=O)NCC(CC(=O)O)c1ccccc1` (stereo not given)?
MMP-13 inhibitor: -2; PKA kinase inh: -3; WNV NS2B-NS3 inh: -1.1; Ec RNAP inh: 8

What do the screens show for `O/N=C/c1c[nH]c2ccccc12`?
MMP-13 inhibitor: -1; PKA kinase inh: 64*; ROCK2 blocker: 82*; Hsp90 block: -11; WNV NS2B-NS3 inh: -1.1; Ec RNAP inh: 6

Results for Cc1nc2c(-c3ccc(F)cc3)c(C)nn2c(C)c1CCC(=O)N1CCC2(CC1)OCCO2 ?
MMP-13 inhibitor: -1; PKA kinase inh: 6; ROCK2 blocker: 2; Hsp90 block: -6; WNV NS2B-NS3 inh: -0.55; Ec RNAP inh: 1

Results for COc1cccc(-n2c(C)nc3ccccc3c2=O)c1 ?
MMP-13 inhibitor: 3; PKA kinase inh: 9; ROCK2 blocker: 2; Hsp90 block: -2; WNV NS2B-NS3 inh: 0.14; Ec RNAP inh: 1

Results for Cc1cccc(NC(=O)CSc2nnc([C@@H](N)Cc3c[nH]c4ccccc34)o2)c1C ?
MMP-13 inhibitor: -4; PKA kinase inh: 6; ROCK2 blocker: 0; Hsp90 block: -5; WNV NS2B-NS3 inh: -0.67; Ec RNAP inh: 9

What do the screens show for `O=C1NC(=O)C(CCc2ccncc2)(c2ccccc2)C(=O)N1`?
MMP-13 inhibitor: 37*; PKA kinase inh: 11; ROCK2 blocker: 2; Hsp90 block: -3; WNV NS2B-NS3 inh: -1; Ec RNAP inh: 7

Results for CCC(=NC1CCN(Cc2ccccc2)CC1)c1c(O)[nH]c(=O)[nH]c1=O ?
MMP-13 inhibitor: 0; PKA kinase inh: 2; ROCK2 blocker: 3; Hsp90 block: 0; WNV NS2B-NS3 inh: 1; Ec RNAP inh: 6

How did C=CCN(CC=C)Cc1c[nH]c2ccccc12 do in these assays?
MMP-13 inhibitor: -3; PKA kinase inh: 4; ROCK2 blocker: 2; Hsp90 block: -6; WNV NS2B-NS3 inh: 1; Ec RNAP inh: 2

Results for C[C@H]1CCC[C@H](O)CCCCCc2cc(O)cc(O)c2C(=O)O1 ?
MMP-13 inhibitor: 3; PKA kinase inh: 3; ROCK2 blocker: 4; Hsp90 block: 87*; WNV NS2B-NS3 inh: -0.42; Ec RNAP inh: 2

How did CCOc1ccc(C2SCC(=O)Nc3c2c(=O)[nH]n3C2CCCCCC2)cc1 (stereo not given) do in these assays?
MMP-13 inhibitor: 10; PKA kinase inh: -4; Hsp90 block: -5; WNV NS2B-NS3 inh: 0.0035; Ec RNAP inh: 16

How did CC[C@@H](CO)NC(=O)[C@@H]1C=C2c3cccc4[nH]cc(c34)C[C@H]2N(C)C1 do in these assays?
Hsp90 block: 8

How did CC(C)N(CCC(C(N)=O)(c1ccccc1)c1ccccn1)C(C)C (stereo not given) do in these assays?
MMP-13 inhibitor: -11; PKA kinase inh: -3; ROCK2 blocker: -7; Hsp90 block: -2; WNV NS2B-NS3 inh: 0.25; Ec RNAP inh: 6

How did CCn1nc(-c2ccccc2)nc2c(=O)n(C)c(=O)nc1-2 do in these assays?
MMP-13 inhibitor: 4; PKA kinase inh: 4; ROCK2 blocker: 72*; Hsp90 block: 89*; WNV NS2B-NS3 inh: -0.24; Ec RNAP inh: 1

Results for CCOC(C(=O)OCC(O)CN(CC)CC)(c1ccccc1)c1ccccc1 (stereo not given) ?
MMP-13 inhibitor: -1; PKA kinase inh: 6; ROCK2 blocker: 8; Hsp90 block: -2; WNV NS2B-NS3 inh: 0.06; Ec RNAP inh: 22*

Results for NC1CCc2cc(O)c(O)cc2C1 (stereo not given) ?
Hsp90 block: 53*
